High-throughput results: PubChem BioAssay, National Center for Advancing Translational Sciences (NCATS)
A selection: hits, their analogues and other compounds. The true share with any hit is near 6.3%.
RORg inh = qHTS for inhibitors of ROR gamma transcriptional activity | Potency, µM (doses to about 53.6 µM), for the others: at the top dose activity change, negative = inhibition, most hits filed as inhibitors | Drosophila S2 Gal4-RORgamma UAS-luciferase reporter, 20 h | hit rate 5.4% among 310,000 | Nuclear receptor ROR-gamma (Mus musculus), P51450; note: % is set by controls: 0 for no effect and ±100 for the full control effect; nearly all actives have a fitted effect of over 60% in size
Target sequence (P51450 whole entry, looked up, the tested form may be a part): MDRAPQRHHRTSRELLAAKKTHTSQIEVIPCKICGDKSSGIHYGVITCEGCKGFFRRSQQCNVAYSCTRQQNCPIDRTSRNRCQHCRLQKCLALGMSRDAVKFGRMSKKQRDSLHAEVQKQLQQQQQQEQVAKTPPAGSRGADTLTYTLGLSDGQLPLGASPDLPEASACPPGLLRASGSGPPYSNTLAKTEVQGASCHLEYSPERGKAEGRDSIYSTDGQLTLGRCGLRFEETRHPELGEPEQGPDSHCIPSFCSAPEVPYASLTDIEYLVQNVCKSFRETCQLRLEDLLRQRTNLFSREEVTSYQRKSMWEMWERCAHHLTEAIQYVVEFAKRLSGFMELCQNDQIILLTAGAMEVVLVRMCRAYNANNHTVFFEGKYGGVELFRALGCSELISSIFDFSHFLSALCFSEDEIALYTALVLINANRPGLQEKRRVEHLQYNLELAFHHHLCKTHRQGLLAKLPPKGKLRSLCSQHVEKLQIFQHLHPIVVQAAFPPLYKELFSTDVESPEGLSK
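A Gal4/UAS one-hybrid system in insect cells: metallothionein-promoter Gal4–ROR gamma fusion plus Photinus luciferase reporter. Copper sulfate 700 uM final, 20 hr ambient incubation, luminescent detection after 10 min with reagent.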
HepG2 tox = qHTS for Inhibitors of TGF-b: Cytotox Counterscreen. HepG2 CAGA-GFP viability, ATP luminescence, 18 h. hit rate 0.76% among 410,000. Potency, µM (highest dose often 46.1 µM), inactives show at the highest dose activity change, negative = cytotoxicity, usual class: cytotoxic. AID 588856, 2011
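HepG2 CAGA-GFP cells (1000/well, DMEM with 1% FBS) received compound, then TGF-beta at 500 pg/mL final, and were incubated 18 hours at 37 degrees C. Viability was read by CellTiter-Glo luminescence. Media-only wells were set as complete cell-killing and DMSO as no toxicity.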
ATXN viability = Viability Counterscreen for Primary qHTS for Inhibitors of ATXN expression. hit rate 0.49% among 400,000. AID 651635, 2014. S2 cells (HEK-293 line with an ATXN2-luciferase reporter) viability, CellTiter-Fluor protease fluorescence, 24 h. Potency, µM (series often up to 56.7 µM), actives largely listed as cytotoxic; note: nearly all actives have a fitted effect of over 40% in size
ATXN2 expr inh = Primary qHTS for Inhibitors of ATXN expression; HEK-293 ATXN2-luciferase reporter, luminescence, 24 h; Potency, µM (top dose mostly 57 µM), inactives show at the highest dose activity change, negative = inhibition, actives largely listed as inhibitors; hit rate 0.72% among 360,000; AID 1745845, 2022; note: % is set by controls: 0 for no effect and ±100 for the full control effect; nearly all actives have a fitted effect of over 55% in size
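qHTS (up to 57 uM final) was run with 24 h compound exposure of reporter cells at 37 °C. Each well was multiplexed: SteadyGlo luminescence measured ATXN2-luciferase expression after a fluorogenic Gly-Phe-AFC viability readout (25 uM final).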
VP16 counter = VP16 counterscreen qHTS for inhibitors of ROR gamma transcriptional activity; Potency, µM (highest dose often 53.6 µM), inactives show at the top dose activity, negative = inhibition, usual class: inhibitors; AID 2546, 2010; hit rate 3.5% among 310,000; Drosophila S2 Gal4-VP16 UAS-luciferase, luminescence, 20 h;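 note: Gal4-VP16 expression switched on by copper sulfate through the metallothionein promoter; % is set by controls: 0 for no effect and ±100 for the full control effect; nearly all actives have a fitted effect of over 50% in size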
TGFb SMAD3 inh = qHTS for Inhibitors of TGF-b; HepG2 CAGA-GFP TGF-b/SMAD3 reporter, GFP fluorescence, 18 h; TGF-beta stimulated, 500 pg/mL final; Potency, µM (titrated, usually from 46.1 µM), without a hit: at the highest dose activity, negative = inhibition, hits mostly inhibitors; hit rate 1.2% among 410,000; AID 588855, 2011; note: % is set by controls: 0 for no effect and ±100 for the full control effect; nearly all actives have a fitted effect of over 65% in size
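HEPG2 CAGA-GFP cells (1000/well, DMEM with 1% FBS) were pre-incubated 2 h at 37 degrees C, given compound by pin tool, then stimulated with TGF-beta at 500 pg/mL final for 18 h before per-cell GFP fluorescence imaging.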
Starred values were filed as active, the others as inactive; i = inactive; ? = inconclusive; . = no result given; ! = not confirmed by another sample; [ ] = another dose, or the depositor's remark. Calls come from the whole dose curve; as a rule, active = well fitted curve in the direction sought with a large enough effect; inconclusive = small, poorly fitted or top-dose-only effect, or another doubt; inactive = no such curve, though single readings can be large; an effect the other way counts as inactive or inconclusive. Potency is the fitted concentration of half-maximal effect.

SMILES	RORg inh	HepG2 tox	ATXN viability	ATXN2 expr inh	VP16 counter	TGFb SMAD3 inh
CCc1ccc(CN(Cc2ccco2)C(=O)c2ccc(OC)cc2)cc1	.	-48%	.	.	.	0%
N#Cc1nc(Cc2ccccc2)oc1NCc1cccnc1	?	-14%	i	3%	17%	-1%
CCOc1cc2[nH]c(=S)n(C3CCN(Cc4ccccc4)CC3)c(=O)c2cc1OCC	?	-4%	?	-16%[2.22 µM]	?	0%
O=C(CSc1nccn1-c1ncc(C(F)(F)F)cc1Cl)c1ccc(Br)cc1	11µM*	-1%	i	57%	?	13%
CCN1CSC(=S)N(Cc2ccc(OC)cc2)C1	14µM*	7.9µM*	?	.	13µM*	4µM*
Cc1ccc(CN2C(=O)C(O)(c3c[nH]c4ccccc34)c3cc(Cl)ccc32)cc1 (configuration not stated)	.	13µM*	i	?	.	2.8µM*
O=c1c(-c2cc(F)cc(F)c2)nc2cnc(N3CCOCC3)nc2n1Cc1ccc(F)cc1	17%	.	.	.	-2%	.
COc1ccc(NC(=O)CSc2nc3ccccc3nc2N2CCOCC2)c(OC)c1	-14%	-20%	4.5µM*!	-21%	-3%	-14%
CCOC(=O)c1cc2c(nc1NC(=S)NCc1ccccc1)CCCC2	6.3µM*	-4%	i	0%	3.5µM*	-6%
Cc1cc(Cl)n2nc(C)c(-c3ccc(Cl)cc3)c2n1	?	-13%	?	?	-20%	?
C=C(c1nc2ccccc2s1)C1Cc2cccc3c2N(CCC3)C1 (configuration not stated)	.	7.1µM*	.	.	.	4µM*
O=C(Nc1cccnc1N1CCOCC1)c1cc2ccccc2oc1=O	31%	-16%	i	32%	-4%	1%
CCCSc1oc(-c2cccs2)nc1S(=O)(=O)c1ccc(C)cc1	.	0%	i	-8%	.	-24%
Cc1ccc(C2=NNC3(CCOC(C)(C)C3)S2)cc1 (configuration not stated)	5.6µM*	-25%	i	9%	7.9µM*	-14%
COc1ccccc1NC(=S)N(Cc1ccccc1)Cc1cccnc1	-21%	0%	i	-13%	22%	-5%
COc1cc(C2(c3ccc(O)c(OC)c3)C(=O)N(C)c3ccc(Br)cc32)ccc1O	.	-19%	?	-21%	.	?
O=C1CCc2cc(S(=O)(=O)N3CCC(C(=O)NCc4ccccn4)CC3)ccc2N1	13µM*	.	.	.	?	.
O=C(NC(=S)N1CCN(c2ccc(Cl)cc2[N+](=O)[O-])CC1)c1cccs1	0.28µM*	-25%	.	?	.	?
COCCn1c(C)cc(C2=NNC(=Nc3ccccc3F)SC2)c1C	0.79µM*	-13%	i	?	?	0%
CCN(CC)S(=O)(=O)c1cccc(-c2n[nH]c(=S)n2CC(C)C)c1	8.9µM*	-7%	i	-2%	3%	-13%
Cc1noc(C)c1NC(=O)Nc1cccc2c1O[C@H](CN(C)C(=O)Nc1ccc(C(F)(F)F)cc1)[C@@H](C)CN([C@H](C)CO)C2=O	.	-16%	i	-11%	.	-35%
COc1ccc(-c2cnnc(N/N=C/c3ccc(O)cc3)n2)cc1	3%	-19%	?	0%	0%	-1%
CN(C)C(=O)CCCc1nc(-c2ccc(Cl)cc2)no1	-5%	0%	i	23%	0%	-21%
N#Cc1cccc2c1-c1ccccc1/C2=N/NC(N)=S	4µM*	7.1µM*	?	-37%	5µM*	5µM*
